PubChem BioAssay AID889 (National Center for Advancing Translational Sciences (NCATS), 2007)
About 15 (0.02%) of roughly 75,000 compounds were called active. Roughly 3% stayed inconclusive and do not appear here. Calls follow the shape of the dose curve; as a rule, active = well fitted inhibition curve with a large enough effect in the main read-out, with a control signal flat (not every such curve was filed as active); inconclusive = small, poorly fitted or top-dose-only effect, or a change in a side signal; inactive = flat fitted curve, though single readings scatter. The list comes from a sample in which actives are over-represented; it also holds similar structures and randomly drawn compounds. Square brackets hold non-standard residues; d marks the D form. Side chains are listed from the residue outwards. Peptide text beside a SMILES is read from it. * marks the point of attachment. X1 = CCC(C)C(N)C1=NC(C(=O)*)CS1; Orn = NCCC[CH](N)C(=O)O

target: Caspase-7 (Homo sapiens) (UniProt P55210); assay: qHTS Assay for Allosteric/Competitive Inhibitors of Caspase-7; conditions: recombinant caspase-7, Ac-DEVD-AFC fluorescence rate; series mostly up to 57.5 µM; activity change, negative = inhibition: at the top concentration; as to activity change, negative = inhibition: % of control where 0% means no effect
Sequence (P55210 24-198 limits assumed): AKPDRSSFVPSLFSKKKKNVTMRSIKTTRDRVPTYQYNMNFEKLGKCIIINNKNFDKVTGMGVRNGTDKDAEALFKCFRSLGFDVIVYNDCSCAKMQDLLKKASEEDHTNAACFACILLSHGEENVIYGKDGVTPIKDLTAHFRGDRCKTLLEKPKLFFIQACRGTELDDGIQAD
Sequence (P55210 207-303 limits assumed): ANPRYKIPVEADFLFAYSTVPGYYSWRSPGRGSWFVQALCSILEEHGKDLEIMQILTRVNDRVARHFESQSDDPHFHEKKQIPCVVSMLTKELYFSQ
Excerpt: NIH Molecular Libraries Screening Centers Network [MLSCN]
NIH Chemical Genomics Center [NCGC]
PI Name: Dr. James Wells,
Dr. Enrique Perez-Paya, Dr.Janice Williams, Dr. Dennis Wolan, a person
The caspases (Cysteine Aspartyl Protease) comprise a related family of 14 dimeric proteases that are critical mediators of apoptosis (programmed cell death) and inflammation. The caspases represent an important class of drug targets for stroke, ischemia, cancer and inflammatory diseases. […] One goal of this project was to identify compounds that act as allosteric inhibitors via stabilizing the procaspase form of the enzyme. Previous work in Well's laboratory has shown that such allosteric inhibitors can be identified and these act by binding at the dimer interface of enzyme (Hardy, Lam et al., 2004).
The biochemical assay was configured using purified caspase 7 at a high enzyme concentration to promote formation of the homodimers and thus facilitate the identification of allosteric inhibitors. The overall goal was to identify reversible inhibitors with better drug-like properties than the currently available set of aspartyl-containing peptidomimetics that covalently bind the active site. Caspase 7 was assayed using the profluorescent substrate Ac-DEVD-AFC. After initiation of the assay with substrate the plates were rapidly read using an automated robotic system (Kalypsys, Inc.) to maintain consistent timing. A kinetic mode of detection was used where the initial rate was collected (estimated final product formation was ~10%). Compounds were screened as a concentration-titration series that ranged from 57 uM to 0.7 nM. Below is the protocol used for caspase 7.
NCGC Assay Protocol Summary:
Caspase 7 was prepared in buffer (50 mM HEPES pH 7.5, 50 mM KCl, 200 mM NaCl, 10 mM DTT, 0.1% CHAPS) at a concentration of 66.6 nM and 3 uL was dispensed to all wells using black solid Kalypsys 1536-well plates. 20 nL of DMSO containing compounds was added using a pin-tool (Kalypsys Inc.) to columns 5-48. Then 20 nL of DMSO solution from a control plate was added to columns 1-4. Controls were: Column 1, 16 point titration with each concentration in duplicate (1:1 dilutions in DMSO; final starting concentration was 57 uM) of the caspase 7 inhibitor Ac-DEVD-CHO (Alexis Biochemicals); Column 2, a 16 point titration with each concentration in duplicate of the free AFC fluorophore prepared in DMSO (Alexis Biochemicals), final starting was 40 uM; Column 3 neutral (DMSO only) control; Column 4: DMSO alone, to serve as a negative control (no substrate was added). Then 1 uL of 20 uM the substrate Ac-DEVD-AFC (Alexis Biochemicals) prepared in the same buffer was dispensed to all wells except columns 2 and 4 and the plates were immediately transferred (< 1 min) to the Viewlux. The plates were then exposed using 405 nm excitation/520 nm emission filters for 4 sec and read at 20 sec intervals for 3 min. Final enzyme concentration was 50 nM and the final substrate concentration was 5 uM.
Concentration-response curves were fitted to the data calculated from slope of the linear regression of fluorescent intensity versus time (the rate). The concentration-effect curves were then classified based on curve quality (r2), response magnitude and degree of measured activity. […] Inconclusive compounds had appreciable concentration-dependent effects on both the measured rate and the interpolated basal fluorescence intensity at the start of the reaction but where the basal fluorescent intensity was marginal (e.g. < 10-fold). Inconclusive compounds also encompass highly fluorescent compounds (>100-fold increases in fluorescent intensities values relative to controls) where artificial concentration-dependent decreases in the rate occurred at high compound concentrations due to fluorescent interferences.
Keywords: Caspase 7, proteases, profluorescent, MLSMR, MLSCN, NIH Roadmap, qHTS, NCGC
Potency is read from the fitted curve at half-maximal effect.

| SMILES | activity change, negative = inhibition | Potency |
| --- | --- | --- |
| CCCN1[C@H](C(=O)OC)C[C@@]2(O)[C@@H](O)[C@@H](O)[C@@H](O)C[C@@H]12 | -1.49% (inactive) |  |
| c1ccc2cc3[nH]c(CN4CCCCC4)nc3cc2c1 | 0.392% (inactive) |  |
| CC(=O)OC(C(=O)NC1CCCCC1)c1ccccc1 (stereo not drawn) | 0.612% (inactive) |  |
| COc1c(C(C)C)oc2cc3oc(=O)ccc3cc12 | -1.38% (inactive) |  |
| CCC(CC)C(=O)Nc1cc(C(=O)OC)cc(C(=O)OC)c1 | 0.195% (inactive) |  |
| COc1cc(OC)c2c(c1Cl)OC1(C2=O)C(O)=CC(=O)CC1C (stereo not drawn) | -1.66% (inactive) |  |
| CCOc1cc(C(=S)N2CCOCC2)ccc1O | -0.0185% (inactive) |  |
| Cc1cccc(NC(=O)CSc2nnc(CCCCCNC(=O)OC(C)(C)C)o2)c1C | -0.868% (inactive) |  |
| Cc1cccc(-c2cc(=O)c3cc(C)ccc3o2)c1 | -5.03% (inactive) |  |
| CN(CCOc1ccc(CC2SC(=O)NC2=O)cc1)c1ccccn1 (stereo not drawn) | 1.57% (inactive) |  |
| Cc1c(S(=O)(=O)O)oc2c1C(=O)C(=O)c1c-2ccc2c1CCCC2(C)C | -0.0406% (inactive) |  |
| COC(=O)[C@@H]1C[C@@]2(O)[C@H](O)[C@H](O)[C@H](O)C[C@H]2N1CC1CCCCC1 | -0.73% (inactive) |  |
| OCCCNCc1ccccn1 | 0.29% [at 11.5 µM] (inactive) |  |
| Cc1cccc(-n2c(O)c(C=Nc3ccccc3N)c(=O)[nH]c2=O)c1 | -4.62% (inactive) |  |
| Cc1ccc(N(CC(O)CN2CCCC2)S(=O)(=O)c2ccccc2)cc1 (stereo not drawn) | -0.0894% (inactive) |  |
| CNc1ncnc2ccc(-c3cccc(NS(C)(=O)=O)c3)cc12 | 1.83% (inactive) |  |
| Cc1csc(-c2nc3ccccc3n2C)n1 | 0.971% (inactive) |  |
| CCCOc1ccc2c3c(c(=O)oc2c1OCCC)CCC3 | -4.43% (inactive) |  |
| O=C(COc1ncnc2ccccc12)NC(=O)NCc1ccccc1 | -0.802% (inactive) |  |
| C=CC(=O)c1ccc2ccccc2c1 | -1.45% (inactive) |  |
| CCCCCNC(=O)Cc1ccc(OC)cc1 | -1.53% (inactive) |  |

| SMILES | activity change, negative = inhibition | Potency |
| --- | --- | --- |
| CC(C)[C@H]1CC[C@@H](C)C[C@H]1O | 0.98% (inactive) |  |
| C=CCC(NCCCO)c1cccc(OC)c1OC (stereo not drawn) | -1.48% (inactive) |  |
| O=C(NCc1ccccn1)c1ccc2nc(-c3ccco3)c(-c3ccco3)nc2c1 |  | 25.1 µM (active) |
| COc1cc(=O)[nH]c(=O)n1C(=O)Cc1ccccc1 | -0.165% (inactive) |  |
| CC1(C)C=CC(=O)[C@]2(C)C1CC(=O)[C@]1(C)C2CC[C@@]2(C)C(c3ccoc3)OC(=O)C3OC321 (stereo partly drawn) | -0.171% (inactive) |  |
| O=C1OC(C(O)CO)C(O)=C1O (stereo not drawn) | 1.71% (inactive) |  |
| CC(=O)c1c(C)n(-c2ccc(N(C)C)cc2)c2ccc(OCC(N)=O)cc12 | 0.0847% (inactive) |  |
| CCC1=C(OC(=O)N(CC)CC)N2C(=O)OC(=NCCc3c[nH]c4ccccc34)[C@]2(C)[C@H]2C1=CC[C@H]1C(=O)N(CC)C(=O)[C@H]12 | -2.47% (inactive) |  |
| CCC(C)C(N)C1=NC(C(=O)NC(CC(C)C)C(=O)NC(CCC(=O)O)C(=O)NC(C(=O)NCCCCC2NC(=O)C(CC(N)=O)NC(=O)C(CC(=O)O)NC(=O)C(Cc3cnc[nH]3)NC(=O)C(Cc3ccccc3)NC(=O)C(C(C)CC)NC(=O)C(CCCN)NC2=O)C(C)CC)CS1 (stereo not drawn) (cyclo(DNK([Ile-Glu-Leu-X1])[Orn]IFH); configuration not given here) | -1.11% (inactive) |  |
| CC(C)(O)CCC(O)[C@@](C)(O)C1CC[C@]2(O)C3=CC(=O)C4CC(O)C(O)C[C@]4(C)C3CC[C@]12C (stereo partly drawn) | 2.51% (inactive) |  |
| Cc1nc2cc(-c3ccc(F)cc3)nn2c(N2CCOCC2)c1C | -1.05% (inactive) |  |
| COc1ccc(C2C(C(=O)N3CCN(c4ccc(OC)cc4)CC3)c3ccccc3C(=O)N2C)cc1 (stereo not drawn) | 1.08% (inactive) |  |
| CC(=O)Nc1ccc(NC(=O)CN2CCCC(C)C2)c(Cl)c1 (stereo not drawn) | -0.338% (inactive) |  |
| FC(F)(F)c1ccc(CN2C[C@@H]3C(c4ccccc4)C4(c5ccccc5)CC3(C4)[C@H]2c2ccccc2)cc1 (stereo partly drawn) | -0.934% (inactive) |  |
| CO[C@H]1COC(=O)CCC[C@@H](C)[C@H](OC)COC(=O)[C@@H](C)NC(=O)C/C=C\[C@@H]1C | 0.707% [at 11.5 µM] (inactive) |  |
| CC(C)(C)c1ccc(NC(=O)NCc2ccco2)cc1 | -2.01% (inactive) |  |
| COC1[C@H](OC(N)=O)C(O)[C@H](Oc2ccc3c(O)c(NC(=O)c4ccc(O)c(CC=C(C)C)c4)c(=O)oc3c2C)OC1(C)C (stereo partly drawn) | -0.537% (inactive) |  |
| CCCc1nc2c(C)cc(-c3nc4ccccc4n3C)cc2n1Cc1ccc(-c2ccccc2C(=O)O)cc1 | -5.24% (inactive) |  |
| COC(=O)[C@@H]1C[C@H]2CC[C@H](O)C[C@H]2N1Cc1ccc(N2CCN(C)CC2)cc1 | -1.78% (inactive) |  |
| CCOC(=O)N1CCN(C(=O)CNC(=O)Cc2ccc(Cl)cc2)CC1 | -4.36% (inactive) |  |
| CCC(Oc1ccccc1)C(=O)NCc1cccnc1 (stereo not drawn) | -0.0605% (inactive) |  |

| SMILES | activity change, negative = inhibition | Potency |
| --- | --- | --- |
| Cc1noc(C)c1CSc1nc2cc(S(=O)(=O)N3CCOCC3)ccc2o1 | 3.09% (inactive) |  |
| O=C(OCc1nnc(-c2ccccc2)o1)c1ccc2c(c1)C(=O)N(CCc1ccccc1)C2=O | -1.28% (inactive) |  |
| Cn1c(N)c(C(=O)COC(=O)c2cc(C(F)(F)F)nc3c(C(F)(F)F)cccc23)c(=O)n(C)c1=O | 1.07% (inactive) |  |
| COc1ccc(-c2nc3cnc(OC)nc3n(Cc3ccc(F)cc3)c2=O)cc1 | -10.3% (inactive) |  |
| O=C(O)C(O)[C@@](O)(Cc1ccc(O)cc1)C(=O)O (stereo partly drawn) | inactive |  |
| C[C@H]1CC[C@H](C(=O)O)N[C@@H]1c1ccc(C#Cc2ccccc2)cc1 | 1.78% [at 11.5 µM] (inactive) |  |
| COc1ccccc1C(=O)C(O)c1ccccc1OC (stereo not drawn) | -0.715% (inactive) |  |
| CN(C)CCSS(=O)(=O)O | -1.05% [at 11.5 µM] (inactive) |  |
| O=C(Nc1cccc(-c2nnc(-c3ccccc3)o2)c1)C1CCCO1 (stereo not drawn) | -0.105% (inactive) |  |
| CCC(C)(C)n1nnnc1C(c1cccs1)N1CCN(Cc2ccccc2)CC1 (stereo not drawn) | -8.5% (inactive) |  |
| CC1CCc2c(sc(NC(=O)c3ccc(Cn4cc(Br)cn4)o3)c2C(N)=O)C1 (stereo not drawn) | -12.6% (inactive) |  |
| CN(C)CCCCNC(=O)c1ccc(Cc2nc3ccccc3[nH]2)cc1 | -0.141% (inactive) |  |
| COc1ccccc1N1CCN(C[C@@H]2CN3C(=O)N(C)c4ccccc4C3=N2)CC1 | 1.97% (inactive) |  |
| Cc1ccccc1Nc1nnc(C)c(=O)[nH]1 | -0.782% (inactive) |  |
| COc1cccc(OC)c1C(=O)Nc1nnc(C(C)C)s1 | 0.483% (inactive) |  |
| N#CCC(=O)NC(=O)NCC1CC1 | -1.24% (inactive) |  |
| COc1ccc(CCN=C2SCC(=O)N2C)cc1OC | -1.75% (inactive) |  |
| CN1CCC(CNC(=O)c2ccc(-n3c(=O)c(=O)[nH]c4ccccc43)cc2)CC1 | -0.892% (inactive) |  |
| CCOC(=O)Cn1c(=O)oc2cc(S(=O)(=O)N(C)Cc3ccco3)ccc21 | -0.862% (inactive) |  |
| Oc1ccc(O)c2c(O)cccc12 | -27.9% (inactive) |  |
| CCN(c1ccccc1)S(=O)(=O)c1cccc(C(=O)O)c1 | -0.863% (inactive) |  |
